Assay results reported in PubChem BioAssay.
Potency and affinity values are given separately. Active and inactive are the calls of the source.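 The calls were made as follows: active = fitted dose curve reaches 40% lysis signal rise at or below the highest valid concentration tested for that sample; inconclusive = flat fit between 30% and 70%, or poor curve fit; inactive = signal falls, stays flat within 30%, or no crossing.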

assay: C. neoformans lysis by adenylate kinase leakage – AK release luminescence, cherry-picks, dose response (AID 687000); settings: 4 h, 100% = twice the neutral-control signal; series mostly up to 15 µM;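 also: luminescent detection of adenylate kinase leaking from lysed yeast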

SMILES	outcome
CO[C@H]1CN(C)C(=O)c2cc(NS(=O)(=O)CC(F)(F)F)ccc2OC[C@H](C)N(Cc2cccnc2)C[C@@H]1C	inactive
C[C@@H]1CCCCO[C@@H](CN(C)Cc2ccc(C(F)(F)F)cc2)[C@@H](C)CN([C@@H](C)CO)C(=O)c2cc(NS(=O)(=O)c3cn(C)cn3)ccc2O1	inactive
CCNC(=O)Nc1ccc2c(c1)C(=O)N(C)[C@H]1CC[C@H](CC(=O)N[C@@H](C)c3ccccc3)O[C@H]1CO2	inactive
C/C=C/c1cnc2c(c1)C(=O)N([C@@H](C)CO)C[C@@H](C)[C@@H](CN(C)C(=O)C1CCCCC1)O2	inactive
COc1ccc(S(=O)(=O)Nc2ccc3c(c2)C(=O)N([C@H](C)CO)C[C@@H](C)[C@@H](CN(C)C(=O)Nc2ccccc2)O3)cc1	inactive
Cc1cc(C(=O)Nc2cccc3c2O[C@H](CN(C)S(=O)(=O)c2ccccc2)[C@H](C)CN([C@H](C)CO)C3=O)n(C)n1	inactive
CNC(=O)C[C@H]1CC[C@H]2[C@@H](COc3ccc(NC(=O)Nc4ccccc4)cc3C(=O)N2C)O1	inactive
CCNC(=O)Nc1ccc2c(c1)C(=O)N(C)[C@@H]1CC[C@H](CC(=O)N[C@@H](C)c3ccccc3)O[C@@H]1CO2	inactive
CC(=O)N1[C@H](CO)[C@H](c2ccc(-c3ccccc3)cc2)[C@H]1CNC(=O)C1CC1	inactive
CCC(=O)N1C[C@H](O)COC[C@@H]2O[C@@H](CC(=O)NCc3ccccc3Cl)CC[C@H]21	inactive
C[C@@H]1CN([C@@H](C)CO)C(=O)c2cccc(NC(=O)c3ccncc3)c2O[C@H]1CN(C)C(=O)Nc1ccccc1	inactive
CN1C(=O)N[C@@H]2c3ccccc3O[C@@]1(C)[C@@H]2COC(=O)c1ccccc1	inactive
C[C@@H]1CN([C@H](C)CO)C(=O)c2cc(NC(=O)CCC(F)(F)F)ccc2O[C@@H](C)CCCCO[C@@H]1CN(C)C(=O)c1ccncc1	inactive
COc1ccccc1CNC(=O)C[C@@H]1C[C@H]2c3cc(NC(=O)Nc4ccccc4F)ccc3O[C@H]2[C@@H](CO)O1	inactive
O=C(NCC[C@H]1CC[C@H](NS(=O)(=O)c2ccc(F)cc2)[C@@H](CO)O1)c1ccc2c(c1)OCO2	inactive
O=C(NCc1ccc(F)cc1)C1C2C=CC3(CN(Cc4cccnc4)C(=O)C13)O2 (centres undefined)	inactive
COc1ccccc1CNC(=O)C[C@@H]1C[C@@H]2c3cc(NC(=O)Nc4ccccc4F)ccc3O[C@@H]2[C@H](CO)O1	inactive
O=C(C[C@H]1C[C@@H]2c3cc(NC(=O)CC4CC4)ccc3O[C@@H]2[C@@H](CO)O1)NCc1cccc(F)c1	inactive
CCCNC(=O)C[C@H]1C[C@H]2c3cc(NC(=O)Nc4ccc(OC)cc4)ccc3O[C@H]2[C@@H](CO)O1	inactive
Cc1ccc(S(=O)(=O)N[C@@H]2CCCN(Cc3cccc(OCCO)c3)C2)cc1	inactive

SMILES	outcome
COc1ccccc1CNC(=O)C[C@@H]1CC[C@@H]2[C@H](COC[C@@H](O)CN2Cc2ccccc2)O1	inactive
C[C@@H]1CN([C@@H](C)CO)C(=O)c2cc(NC(=O)CCN3CCOCC3)ccc2O[C@@H]1CN(C)Cc1ccc(C(=O)O)cc1	inactive
C[C@H]1CN([C@@H](C)CO)C(=O)c2cc(Br)cnc2O[C@@H]1CN(C)Cc1ccccn1	inactive
Cc1cc(C)c(NC(=O)C2CCCCN2C)c(C)c1 (centres undefined)	inactive
COCC(=O)Nc1ccc2c(c1)C(=O)N(C)C[C@@H](OC)[C@H](C)CN(Cc1ccccc1)[C@@H](C)CO2	inactive
COc1ccc(-n2ncc3c(SCC(=O)OC(C)C)ncnc32)cc1	inactive
Cc1noc(C)c1S(=O)(=O)Nc1ccc2c(c1)C(=O)N([C@H](C)CO)C[C@@H](C)[C@H](CN(C)Cc1ccccc1)OCCCC[C@H](C)O2	inactive
O=C(NC1CCCC1)N1CCCCN2[C@H](CO)[C@@H](c3ccc(-c4cncnc4)cc3)[C@H]2C1	inactive
C[C@H](CO)N1C[C@H](C)[C@@H](CN(C)Cc2cccc(C(F)(F)F)c2)OCc2cnnn2CCCC1=O	inactive
C[C@H](NC(=O)C[C@@H]1CC[C@@H]2[C@H](COC[C@@H](O)CN2C(=O)Nc2cccc(F)c2)O1)c1ccccc1	inactive
O=C(C[C@@H]1C[C@@H]2c3cc(NC(=O)Nc4ccc(F)cc4)ccc3O[C@@H]2[C@@H](CO)O1)NCC1CC1	inactive
C[C@@H]1CCCCO[C@H](CN(C)C(=O)c2ccccc2)[C@@H](C)CN([C@@H](C)CO)C(=O)c2cc(NC(=O)c3ccccc3)ccc2O1	inactive
Cc1ccc(NC(=O)[C@H](C)NC(=O)C2CCN(C(=O)[C@@H](N)C(C)C)CC2)cc1	inactive
Cc1ccc(C)c(NC(=O)C2(C)CCCN2C(=O)C(C)C)c1 (centres undefined)	inactive
Cc1noc(C)c1NC(=O)N(C)C[C@@H]1Oc2ccc(NC(=O)NC(C)C)cc2CC(=O)N([C@H](C)CO)C[C@H]1C	inactive
COc1ccc(CN(C)C[C@@H]2Oc3ccc(NC(=O)Nc4ccc(F)cc4)cc3CC(=O)N([C@H](C)CO)C[C@H]2C)cc1	inactive
CC(C)CC#Cc1cnc2c(c1)C(=O)N([C@H](C)CO)C[C@@H](C)[C@@H](CN(C)C(=O)c1ccc3c(c1)OCO3)O2	inactive
CN1C(=O)c2cc(NS(C)(=O)=O)ccc2OC[C@@H]2O[C@@H](CC(=O)O)CC[C@H]21	inactive
C[C@@H]1CN([C@H](C)CO)C(=O)CCCn2cc(nn2)CO[C@@H]1CN(C)C(=O)CCCN(C)C	inactive
